According to the supplement of paper PMC6555819:

Experiments:
Assay in all cases: PBM binding z-score (relative to random genomic background probes); higher = stronger binding; sequences stand for … in GC…GCGATTGACAGCGTAGAATGAAGG
[1] = test system: FXR:RXRa (NR concentration 270 nM, RXRa partner concentration 90 nM)
Procedure, shortened: (§1)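 On custom Agilent 4×180K arrays, double-stranded probes with 34-nt variable regions carried direct-repeat seeds, single-nucleotide variants, half-site ablations or random human genomic background. Ligand-free nuclear receptor dimers were applied for 1 h, and binding was read with antibodies against each partner (one per run). Binding z-scores come from regression-normalized fluorescence, with the random background probes as reference.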

[2] = test system: LXRa homodimer (NR concentration 270 nM)
Procedure, shortened: as §1

[3] = test system: LXRb homodimer (NR concentration 270 nM)
Procedure, shortened: as §1

[4] = test system: PPARg:RXRa (NR concentration 180 nM, RXRa partner concentration 90 nM)
Procedure, shortened: as §1

[5] = test system: PPARg:RXRa 270nM:90nM, anti-RXR (NR concentration 270 nM, RXRa partner concentration 90 nM)
Procedure, shortened: as §1

[6] = test system: PPARg:RXRa 30nM:10nM, anti-RXR (NR concentration 30 nM, RXRa partner concentration 10 nM)
Procedure, shortened: as §1

[7] = test system: PPARg:RXRa 90nM:30nM, anti-RXR (NR concentration 90 nM, RXRa partner concentration 30 nM)
Procedure, shortened: as §1

[8] = test system: PPARg:RXRa DBDmut IVT, anti-RXR (DBD mutation: RXRa K156A/R161A, NR concentration 270 nM, RXRa partner concentration 90 nM)
Procedure, shortened: as §1

[9] = test system: PPARg:RXRa IVT, anti-PPARg (NR concentration 270 nM, RXRa partner concentration 90 nM)
Procedure, shortened: as §1

[10] = test system: PPARg DBDmut:RXRa IVT, anti-PPARg (DBD mutation: PPARg1 K132A/R137A, NR concentration 270 nM, RXRa partner concentration 90 nM)
Procedure, shortened: as §1

[11] = test system: PPARg DBDmut IVT, anti-PPARg (DBD mutation: PPARg1 K132A/R137A, NR concentration 270 nM)
Procedure, shortened: as §1

[12] = test system: PPARg homodimer (NR concentration 180 nM)
Procedure, shortened: as §1

[13] = test system: PXR:RXRa (NR concentration 270 nM, RXRa partner concentration 90 nM)
Procedure, shortened: as §1

[14] = test system: PXR homodimer (NR concentration 270 nM)
Procedure, shortened: as §1

[15] = test system: RARa:RXR (NR concentration 270 nM, RXRa partner concentration 90 nM)
Procedure, shortened: as §1

[16] = test system: RARa homodimer (NR concentration 270 nM)
Procedure, shortened: as §1

[17] = test system: RARb:RXRa (NR concentration 270 nM, RXRa partner concentration 90 nM)
Procedure, shortened: as §1

[18] = test system: RARb homodimer (NR concentration 270 nM)
Procedure, shortened: as §1

[19] = test system: LXRa:RXRa (NR concentration 270 nM, RXRa partner concentration 90 nM)
Procedure, shortened: as §1

[20] = test system: PPARa:RXRa (NR concentration 270 nM, RXRa partner concentration 90 nM)
Procedure, shortened: as §1

Row | Sequence | PBM binding z-score [1] | PBM binding z-score [2] | PBM binding z-score [3] | PBM binding z-score [4] | PBM binding z-score [5] | PBM binding z-score [6] | PBM binding z-score [7] | PBM binding z-score [8] | PBM binding z-score [9] | PBM binding z-score [10] | PBM binding z-score [11] | PBM binding z-score [12] | PBM binding z-score [13] | PBM binding z-score [14] | PBM binding z-score [15] | PBM binding z-score [16] | PBM binding z-score [17] | PBM binding z-score [18] | PBM binding z-score [19] | PBM binding z-score [20]
1 | CCTACTGGGCCACTAAAGGTCATTGATTCAGTGA | 3.27 | 8.29 | 1.27 | 4.06 | 4.89 | 2.26 | 4.15 | 5.49 | 5.37 | 0.801 | 0.225 | 3.43 | 5.12 | 1.79 | 5.18 | 1.26 | 3.89 | 4.55 |  | 
2 | TGTCAATGTTCAAAGGTAACGTAAGTATCCACAC | 0.202 | -0.216 | 0.283 | 2.34 | 3.47 | 1.61 | 3.32 | -0.214 | 1.8 | 1.27 | 0.82 | 0.516 |  | -0.115 | 0.48 | -0.4 | 1.09 | 0.732 |  | 
3 | ATATGTAGGTTAAGCGTCATTCAGGTTGGTTCGC |  | 0.422 | 0.251 | 6.75 | 6.77 | 5 | 6.63 | 7.13 | 7.49 | 1.71 | 1.99 | 1.04 | 0.685 | -0.178 | 0.705 | 0.512 | 1.17 | 0.88 | 1.08 | 4.16
4 | CGAACTAGGTCAAGGACAGTAAATCTCCGCACGC |  | 0.115 | -0.249 | 7.56 | 6.25 | 3.88 | 6.02 | 7.9 | 7.98 | 5.28 | 4.25 | 3.13 | 1.1 | 0.317 | 2.19 | 0.685 | 3.67 | 2.91 | 2.4 | 4.71
5 | AATACAGGGTCATCGTAGGTCAGAGTACGCACAG | 7.7 | 5.76 | 1.95 | 7.46 | 6.38 | 3.55 | 5.23 | 3.26 | 5.07 | 3.45 | 1.68 | 3.34 |  | 1.57 | 6.33 | 1.7 | 4.69 | 4.58 |  | 
6 | AGTCAAAGTTTATCTAGGTAACGTAAGATATGCT |  | 0.141 | -0.331 | 2.44 | 2.51 | 0.904 | 1.95 | 2.68 | 4.84 | 1.23 | 1.54 | -0.0246 | 0.694 | 0.675 | 0.503 | 0.429 | 1.93 | 0.612 | 0.263 | 2.17
7 | TGTCAAAGTTCAAAGGTTACGTAAGTATCCACAC | 7.49 | 5.25 | 2.03 |  | 8.17 | 5.91 | 8.13 | 0.119 | 5.16 | 1.58 | 1.43 | 3.27 |  | 4.04 |  | 1.12 |  | 4.75 |  | 
8 | CAAACTAGGTCACCGAAAGGTCAAAGTCCGCATG | 7.31 | 7.45 | 2.39 |  | 8.22 | 6.51 | 8.62 | 8.72 | 9.24 | 8.36 | 7.3 | 9.63 |  | 3.23 |  | 4.75 |  | 5.37 |  | 
9 | CTCGAAAGGTCGTGCTCAGATGAGTATACCAAAC | 5.4 | 0.0537 | 0.486 | 2.71 | 3.42 | 0.769 | 2.09 | 0.422 | 1.25 | 0.625 | 1.37 | 1.3 | 2.96 | 0.152 |  | 0.441 | 3.79 | 2.15 |  | 
10 | TATTCAGGGTCAAAGGCCAGAGTACGAATGTCGA | 7.57 | 5.36 | 5.04 | 8.53 | 7.7 | 6.15 | 7.42 | 2.47 | 5.28 | 4.08 | 6.08 | 3.43 | 4.67 | 0.543 | 6.17 | 1.17 | 4.83 | 3.61 |  | 
11 | CAAACCAGGTCAAGAGGTCAAAGTCCGCTTCCCG |  | 6.64 | 1.8 | 8.56 | 7.51 | 5.51 | 7.2 | 5.93 | 6.81 | 3.85 | 3.15 | 8.14 |  | 3.35 | 8.42 | 3.47 | 5.6 | 5.59 | 6.66 | 6.68
12 | CCAGACAGGTGAGAAGGTAACTCAGCCTCGATTA |  | 0.0228 | -0.0173 | 0.522 | 0.838 | 0.0404 | 0.628 | 1 | 0.964 | -0.28 | -0.249 | 1.03 | 0.228 | 0.138 | 0.486 | 0.698 | 0.666 | 0.841 | 0.435 | 0.833
13 | AGAATGGGGTTATACGTAGATCAGGGAAGAAAGT |  | 0.583 | 2.07 | 3.69 | 4 | 1.39 | 3.03 | 4.84 | 2.95 | 2.51 | 1.53 | 1.86 | 2.56 | 1.48 |  | 1.54 | 1.93 | 1.67 | 2.95 | 5.16
14 | GATACAGGGTCAAGGTCAGAGTACGCGTATTGAT |  | 1.48 | 0.776 | 7.68 | 6.67 | 4.07 | 5.8 | 2.93 | 5.18 | 1.47 | 0.678 | 2.96 | 5.08 | 1.84 | 5.53 | 2.12 | 5.11 | 5.14 | 5 | 5.88
15 | AATACAGGGTCATCGTACGCCAGAGTACGCACAG |  | 2.87 | 1.54 | 7.02 | 6.25 | 2.92 | 5.21 | 2.92 | 4.44 | 3.9 | 1.45 | 3.42 | 4.53 | 0.995 | 5.47 | 1.81 | 4.45 | 3.46 | 6.21 | 5.99
16 | CGAACGAGGTCATCCAGGACAGTGAATACATTGA |  | 1.53 | 1.78 | 7.79 | 7.07 | 3.9 | 6.1 | 5.37 | 6.11 | 3.53 | 2.68 | 4.36 |  | 9.68 | 6.05 | 1.86 | 5.11 | 4.1 | 6.03 | 6.37
